For one test, the system named is TAB165. The experiment in a line: qHTS profiling for inhibitors of Plasmodium falciparum proliferation (AID 504749). Also: potency is read from the fitted curve at half-maximal effect. The note with it: P. falciparum in erythrocytes, SYBR Green DNA, 72 h; series mostly up to 28.7 µM. The gist of the method:
(§1)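 Fluorescence of SYBR Green-bound parasite DNA, read at 485/535 nm, served as the growth measure. Infected erythrocytes were cultured with compound 72 h; artemisinin (0.29 uM) and DMSO wells defined the normalization range.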
A general note: qHTS replaces the single test concentration by a dilution series.

The test system of the next test is CRL-7250. The experiment in a line: Cytotoxic Profiling of Annotated Libraries Using Quantitative High-Throughput Screening (AID 1296008). As to max response: % is scaled to controls: 0 for no effect and ±100 for the full control effect. The note with it: Five cell lines viability, CellTiter-Glo ATP luminescence, 48-72 h; max response: stronger effect = lower value. The gist of the method:
(§2)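 Compounds were pin-transferred onto cells and incubated 48 or 72 hr at 37 degree Celsius, 95% humidity. CellTiter-Glo was added, plates sat 10 min at room temperature, then ATP-coupled luminescence was imaged as the viability read-out.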

The test system of a further test is HEK293. Described as above. The note with it: Five cell lines viability, CellTiter-Glo ATP luminescence, 48-72 h; max response: stronger effect = lower value. The method, boiled down:
as §2
A general note: Cellular ATP, detected with luciferase, serves as a proxy for viable cell number.

Test [1] deals with HaCat. The test is described as above. The note with it: Five cell lines viability, CellTiter-Glo ATP luminescence, 48-72 h; max response: stronger effect = lower value. The gist of the method: as §2
A further test concerns KB-3-1. The description is as above. The note with it: Five cell lines viability, CellTiter-Glo ATP luminescence, 48-72 h; max response: stronger effect = lower value. The method, boiled down: as §2
Another test has as its system NIH3T3. Described as above. The note with it: Five cell lines viability, CellTiter-Glo ATP luminescence, 48-72 h; max response: stronger effect = lower value. The gist of the method: as §2
Another test concerns HEK293T. In words: qHTS assay to identify novel small-molecules to repurpose for Merkel cell carcinoma treatment (AID 1296009). As to activity change, negative = cytotoxicity: % is scaled to controls: 0 for no effect and ±100 for the full control effect. The note with it: MCC and control cell lines, CellTiter-Glo viability, 72 h; at 44.8 µM (top of the series) unless noted. The method, boiled down:
(§3)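 Luminescence from CellTiter-Glo, read 10 min after addition at room temperature, reported viability following a 72 hr, 37 degree celsius treatment with NPC or MIPE compounds in titration; values normalized to plate controls.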

The next test concerns MCC-13. The test is described as above. The note with it: MCC and control cell lines, CellTiter-Glo viability, 72 h; series mostly up to 46 µM. The method, boiled down: as §3
The test system of the next test is W2. The experiment in a line: qHTS profiling for inhibitors of Plasmodium falciparum proliferation (AID 504749). Also: potency is read from the fitted curve at half-maximal effect. The note with it: P. falciparum in erythrocytes, SYBR Green DNA, 72 h; series mostly up to 28.7 µM. The method, boiled down:
as §1

Test [2] has as its system HACAT. The experiment in a line: qHTS assay to identify novel small-molecules to repurpose for Merkel cell carcinoma treatment (AID 1296009). As to activity change, negative = cytotoxicity: % is scaled to controls: 0 for no effect and ±100 for the full control effect. The note with it: MCC and control cell lines, CellTiter-Glo viability, 72 h; at 44.8 µM (top of the series) unless noted. The method, boiled down: as §3

The values that follow come from PubChem BioAssay (NCATS).

Values joined by “and” are separate entries in the source; they are usually repeats but may differ in a detail not shown here. Identical values can stand only once. Records with an inconclusive call do not appear. Values without a mark were called inactive. Active and inactive are the calls of the source. Calls follow the shape of the dose curve; as a rule, active = well fitted inhibition curve with a large enough effect; inconclusive = small, poorly fitted or top-dose-only effect; inactive = flat fitted curve, though single readings scatter.
Also: nearly all actives have a fitted effect of over 60% in size.

With `NCC(=O)CCC(=O)O`, the Potency entry in the test on TAB165 and in the test with MCC-13 was “inactive” throughout. Further, the max response in the test on CRL-7250 is -2.12%; with HaCat [1], -9.5%; in the test with KB-3-1, 1.71%. The call with HEK293, in the test with NIH3T3 and with HEK293T was inactive.

For `O=Cc1ccccc1C=O`, the Potency entry in the test with TAB165, with W2 and in the test on MCC-13 was “inactive” throughout. Moreover, the figures for the max response in the test with CRL-7250, in the test with HaCat [1] and in the test on KB-3-1 were -8.99%, 3.01% and -3.37%, respectively. Moreover, the outcome in the test with HEK293, in the test with NIH3T3 and in the test on HEK293T was inactive.

On to `COc1cc(C(=O)N2CCOCC2)cc(OC)c1OC`, for which the Potency entry in the test on TAB165, in the test with W2 and in the test with MCC-13 was “inactive” each time. Moreover, the max response is 0.938% with CRL-7250; 1.96% with HEK293; 4.09% and 1.86% in the test on KB-3-1. Further, the outcome with HaCat [1], in the test on NIH3T3 and in the test with HACAT [2] was inactive.

For the compound `C#CCN(C)Cc1ccccc1`, the Potency result with TAB165, in the test on W2 and with MCC-13 was “inactive” throughout. In addition, the max response is 4.31% with CRL-7250, -27.7% in the test on HEK293, -4.93% with KB-3-1 and 3.32% with NIH3T3. Also, the compound was called inactive in the test with HaCat [1] and in the test on HACAT [2].

As for `Cc1cc(O)cc2c1O[C@](C)(CCC[C@H](C)CCC[C@H](C)CCCC(C)C)CC2`, the Potency result in the test with TAB165, with W2 and with MCC-13 was “inactive” in each case. The max response in the test with CRL-7250 was -1.48%; in the test with HEK293 it was 2.12%; in the test with KB-3-1 it was -4.01% and 1.69%. Besides, the call with HaCat [1], in the test on NIH3T3 and in the test with HACAT [2] was inactive.

`O=C(O)c1ccccc1-c1ccc(C(F)(F)F)cc1`: the Potency result in the test with TAB165, with W2 and in the test with MCC-13 was “inactive” in each case. Moreover, the compound was called inactive in the test on CRL-7250, in the test with HEK293, with HaCat [1], in the test with HACAT [2] and with HEK293T. Also, the values for the max response with KB-3-1 and in the test on NIH3T3 were -5.64% and -3.57%, respectively.

For `NCCNCCNCCNCCN`, the Potency entry with TAB165 and in the test on W2 was “inactive” in each case. For the same compound, the values for the max response in the test with CRL-7250, in the test with KB-3-1 and in the test on NIH3T3 were 3.13%, -4.72% and -0.231%, respectively. In addition, the outcome in the test with HEK293 and in the test on HaCat [1] was inactive. The outcome in the test with HACAT [2] and with HEK293T was “inactive [at 9.27 µM]” in each case. Also, in the test on MCC-13, the activity change, negative = cytotoxicity was 6.32% [at 9.22 µM].

In the case of `O=c1cc[nH]c(=O)[nH]1`, the Potency entry in the test on TAB165, in the test on W2 and with MCC-13 was “inactive” each time. For the same compound, the outcome with CRL-7250, in the test on HEK293, in the test on NIH3T3 and with HEK293T was inactive. Moreover, the max response with HaCat [1] is -1.66%; in the test on KB-3-1, 20.9%.

In the case of `CCCCC/C(C=O)=C\c1ccccc1`, the max response is -6.23% in the test with CRL-7250, 1.14% with HaCat [1] and -6.5% with KB-3-1. Moreover, the outcome in the test with HEK293, in the test on NIH3T3 and with HEK293T was inactive. The Potency result with MCC-13 was “inactive”.

For `O=C1NS(=O)(=O)c2ccccc21`, the Potency result in the test on TAB165, with W2 and in the test on MCC-13 was “inactive” each time. Besides, the max response with CRL-7250 is -9.05%; in the test with KB-3-1, 20.6%; in the test on NIH3T3, -6%. In addition, the outcome in the test on HEK293, in the test on HaCat [1], in the test on HACAT [2] and in the test with HEK293T was inactive.

Regarding `C[C@]12CC[C@@H]3c4ccc(O)cc4CC[C@H]3[C@@H]1CCC2=O`, the compound was called inactive in the test on CRL-7250, in the test on HEK293 and in the test with HEK293T. Further, the values for the max response in the test with HaCat [1], in the test on KB-3-1 and with NIH3T3 were 3.4%, 23.7% and 0.542%, respectively. For the same compound, the Potency entry in the test with MCC-13 was “inactive”.

For the compound `NC1CCN(c2cccc(Cl)n2)CC1`, the Potency entry with TAB165 and in the test with MCC-13 was “inactive” each time. Besides, the Potency in the test with W2 was 6.01 µM (active). For the same compound, the max response is 0.115% with CRL-7250, -9.08% with HEK293 and 2% in the test with KB-3-1. For the same compound, the compound was classed as inactive with HaCat [1], in the test with NIH3T3 and in the test on HACAT [2].

In the case of `Cc1ccc(C(C)C)cc2c(C)ccc1-2`, the Potency result with TAB165 and in the test with MCC-13 was “inactive” in each case. Besides, the figures for the max response in the test on CRL-7250, in the test on HaCat [1] and in the test on KB-3-1 were 3.16%, -2.06% and -19.4%, respectively. Further, the compound was classed as inactive in the test with HEK293, in the test with NIH3T3 and with HEK293T.

Take `Nc1ccc(S(=O)(=O)Nc2ccc(Cl)nn2)cc1`: the Potency with TAB165 was 1 µM (active). Further, the Potency entry in the test on W2 and with MCC-13 was “inactive” in each case. In addition, the max response is -2.16% in the test with CRL-7250; 0.946% in the test on HaCat [1]; 14.3% and -6.92% in the test with KB-3-1; 1.13% with NIH3T3. Besides, the result in the test with HEK293 and with HEK293T was inactive.
